From PubChem BioAssay AID651812 (National Center for Advancing Translational Sciences (NCATS), 2012) come the findings set out here.

Values joined by “and” are separate entries in the source; they are usually repeats but may differ in a detail not shown here. Equal values may be shown once. The campaign covered roughly 2,100 compounds. About 650 (31%) were called active. Another 16% or so got no clear call; they are omitted. Calls follow the shape of the dose curve; as a rule, active = well fitted inhibition curve with a large enough effect; inconclusive = small, poorly fitted or top-dose-only effect; inactive = flat fitted curve, though single readings scatter. Some of the results follow. Entries that show only a call come without a potency.
Potency is read from the fitted curve at half-maximal effect.

The experiment can be described thus: qHTS for inhibitors of Vif-A3G interactions: Cherry picks. Also: nearly all actives have a fitted effect of over 80% in size. The settings on record: HeLa A3G-eYFP + Vif (tagged APOBEC3G with the HIV-1 protein that degrades it), 24 h; Potency: eYFP fluorescence increase; series mostly up to 36.9 µM. In a few lines: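 HeLa cells stably expressing A3G-eYFP and Vif, cultured overnight then exposed to compounds at several concentrations for 24 hours at 37 C, 5% CO2; cellular yellow fluorescence (488 nm ex, 500-530 nm em) imaged on Acumen, MG132 positive control.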
As for `COc1ccccc1NC(=O)Cc1ccc(-c2ccccc2)cc1`, the Potency result is “inactive”.

In the case of `CN(C)c1ccc(/C=C/c2nc3ccccc3c(=O)n2CCO)cc1`, the Potency is 18.4 µM (active).

In the case of `Cc1c(-c2nnc(SCC(=O)Nc3ccccc3F)o2)nnn1-c1ccc(F)cc1`, the Potency was 23.1 µM (active).

For `N#CC1=C(N)Oc2ccc3ccc(O)cc3c2C1c1ccsc1` (stereo unspecified), the Potency result is “inactive”.

Take `O=Cc1s/c(=N\S(=O)(=O)c2ccccc2)n(CCCCl)c1Cl`: the Potency result was “inactive”.

In the case of `COc1ccc(OC)c(NCc2cccn2-c2nnc(N3CCC(C)CC3)s2)c1`, the Potency entry was “inactive”.

For the compound `Cn1cc(C2=C(c3ccc(Cl)cc3Cl)C(=O)NC2=O)c2ccccc21`, the Potency was 13 µM (active) and 18.4 µM (active).

`CCC(=O)NC(c1ccc(OC)cc1)c1c(O)ccc2ccccc12` (stereo unspecified): the Potency entry is “inactive”.

In the case of `COc1ccc(-c2cc(C(F)F)n3ncc(C(=O)N4CCc5ccccc54)c3n2)cc1`, the Potency result was “inactive”.

Consider `c1ccc(Nc2nc(-c3ccccn3)cs2)cc1`, for which the Potency entry is “inactive”.

For `Cc1[nH][nH]c(=O)c1C(c1c(C)[nH][nH]c1=O)c1cn(Cc2ccccc2Cl)c2ccccc12`, the Potency entry was “inactive”.

With `COC(=O)C1=C(C)NC2=C(C(=O)CC(c3cccs3)C2)C1c1ccsc1` (stereo unspecified), the Potency entry was “inactive”.

In the case of `CCOc1cc(-c2nnc(SCC(=O)NCc3ccccc3)nc2-c2ccc(OC)c(OCC)c2)ccc1OC`, the Potency entry is “inactive”.

As for `COc1cc(CCC(=O)Nc2nnc(C)s2)cc(OC)c1OC`, the Potency result is “inactive”.

With `Cn1c(/C=C/c2ccc([N+](=O)[O-])o2)nc2ccccc2c1=O`, the Potency is 18.4 µM (active).

For `Cc1ccc(/C=N/NC(=O)C2COc3ccccc3O2)s1` (stereo unspecified), the Potency entry is “inactive”.

Take `Fc1ccc2nc3[nH]c4ccccc4c3nc2c1`: the Potency was 1.4 µM (active).

With `CCN(CCCN(C)C)c1ccc(/C=C/c2ccnc3ccccc23)cc1`, the Potency was 18.4 µM (active).

As for `CCCCN(C)CC(O)Cn1cc(/C=C/C(=O)c2cccs2)c2ccccc21` (stereo unspecified), the Potency is 20.6 µM (active).

In the case of `COc1ccccc1N1C(=O)c2cccc3c(C(=O)O)ccc(c23)C1=O`, the Potency result is “inactive”.

With `COc1ccc(-c2cc(NC=O)c3ncc(-c4ccc(OC)c(OC)c4)n3c2)cc1OC`, the Potency result is “inactive”.

On to `COc1ccc2nc(NC(=S)NC(=O)c3ccco3)sc2c1`, for which the Potency result was “inactive”.

Turning to `CCN(CC)c1ccc(/C=c2/sc3nnc(-c4ccccc4C)n3c2=O)cc1`, the Potency was 25.9 µM (active).

Turning to `COC(=O)C1=C(C)N(Cc2ccco2)C(=O)/C1=C\c1ccc([N+](=O)[O-])cc1`, the Potency entry was “inactive”.

For the compound `COCCN1C(=O)/C(=C/c2ccc(N3CCCC3)cc2)SC1=S`, the Potency was 4.61 µM (active).

On to `CCNC(=S)N/N=C(\C)c1ccc(N2CCOCC2)cc1`, for which the Potency entry is “inactive”.
